Screens (PubChem BioAssay)
Only a selection was taken, and hits are over-represented in it overall.
KAT2A inh: inhibitors of human GCN5L2 histone acetyltransferase. 390,000 tested, 0.21% active. Potency, µM (top dose mostly 58.9 µM), for the others: top-dose activity change, negative = inhibition, actives largely listed as inhibitors. GCN5L2 HAT assay, ThioGlo1 CoA-SH fluorescence
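GCN5L2 (20nM final) in 50mM HEPES, 0.1mM EDTA pH 7.5, 0.01% Tween-20 was preincubated 15 min at room temperature with compound, then given ThioGlo1 (50uM), H3(1-25) peptide (75uM) and acetyl-CoA (70uM); CoA-thiol fluorescence (Ex340/Em540) was read at 0 and 20 min.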
RECQ1 inh: inhibitors of human RECQ1 DNA helicase | RECQ1 DNA unwinding, red fluorescence kinetic read | Potency, µM (doses to about 57.3 µM), inactives show at the highest dose activity, negative = inhibition, hits mostly inhibitors | 240,000 tested, 0.54% active;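 further: plate controls were vehicle for no effect and no enzyme for full effect; nearly all actives have a fitted effect of over 30% in size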
Target sequence (P46063 whole entry, looked up): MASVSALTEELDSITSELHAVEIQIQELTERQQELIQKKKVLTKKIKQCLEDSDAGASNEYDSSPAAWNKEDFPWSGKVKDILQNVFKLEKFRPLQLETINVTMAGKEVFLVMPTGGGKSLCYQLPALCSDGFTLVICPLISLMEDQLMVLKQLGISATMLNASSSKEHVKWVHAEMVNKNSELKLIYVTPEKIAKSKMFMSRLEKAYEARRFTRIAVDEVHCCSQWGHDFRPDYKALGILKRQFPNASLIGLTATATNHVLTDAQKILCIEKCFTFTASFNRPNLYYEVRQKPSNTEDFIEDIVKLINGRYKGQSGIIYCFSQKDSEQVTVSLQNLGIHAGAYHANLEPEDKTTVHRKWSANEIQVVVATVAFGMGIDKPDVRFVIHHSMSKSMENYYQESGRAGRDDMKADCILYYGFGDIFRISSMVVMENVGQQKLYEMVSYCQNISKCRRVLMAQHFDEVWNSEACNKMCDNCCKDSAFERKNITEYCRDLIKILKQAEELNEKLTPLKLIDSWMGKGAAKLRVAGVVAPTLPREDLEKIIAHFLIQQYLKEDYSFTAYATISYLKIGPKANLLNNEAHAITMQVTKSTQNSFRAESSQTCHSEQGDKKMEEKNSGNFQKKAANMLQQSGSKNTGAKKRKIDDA
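RECQ1T1 50 nM; forked duplex (20 bp + 30-nt ss tails) 200 nM, ATP 2 mM final; pH 8.0, 2 mM MgCl2, 2.5 ug/ml poly(dI-dC); 15 min compound preincubation; discontinuous kinetic read over 2 h at RT.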
BLM helicase inh: blocks DNA unwinding by human BLM helicase | P54132 | recombinant BLM DNA unwinding, fluorescence dequenching | Potency, µM (titrated, usually from 56.1 µM), for inactives: top-dose activity change, negative = inhibition, most hits filed as inhibitors | 350,000 tested, 0.2% active | AID 2528;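 further: plate controls were vehicle for no effect and no enzyme for full effect; nearly all actives have a fitted effect of over 35% in size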
TDP1 inh: inhibitors of human tyrosyl-DNA phosphodiesterase TDP1; Q9NUW8; recombinant TDP1, AlphaScreen DNA substrate cleavage; Potency, µM (highest dose often 130 µM), for the others: top-dose activity change, negative = inhibition, usual class: inhibitors; 350,000 tested, 0.28% active; AID 485290; further: nearly all actives have a fitted effect of over 40% in size
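Recombinant E. coli-expressed Tdp1 (1 nM) preincubated with compound 15 min at RT, then 5'-biotin/3'-phosphotyrosine-FITC DNA substrate (15 nM) added for 5 min. AlphaScreen beads (10 ug/ml) added, 10 min RT; tyrosine-FITC cleavage read as signal loss.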
JMJD2E inh: inhibitors of human JMJD2E histone demethylase; JMJD2E catalytic domain, FDH-coupled NADH fluorescence (FDH is formaldehyde dehydrogenase); B2RXH2; 230,000 tested, 1.6% active; Potency, µM (doses to about 57.1 µM), for inactives: at the highest dose activity change, negative = inhibition, usual class: inhibitors; AID 2147; active means well fitted inhibition curve with a large enough effect, not every such curve was filed as active; inconclusive means small, poorly fitted or top-dose-only effect, or another doubt; inactive means no such curve, though single readings can be large or run the other way;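 further: 0% = wells with enzyme and -100% = buffer wells without enzyme; nearly all actives have a fitted effect of over 50% in size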
APE1 inh: inhibitors of human APE1 endonuclease. 350,000 tested, 0.35% active. Potency, µM (series often up to 65.8 µM), for inactives: at the top dose activity change, negative = inhibition, hits mostly inhibitors. recombinant APE1, TAMRA/BHQ-2 abasic DNA cleavage fluorescence. P27695;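 further: plate controls were vehicle for no effect and reference inhibitor for full effect; nearly all actives have a fitted effect of over 55% in size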
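Measures dequenching upon AP-site incision of a 5'-TAMRA/3'-BHQ-2 THF-containing duplex, 50 nM; human APE1 0.75 nM after 15 min room-temperature exposure to compound; kinetic three-point read at one-minute spacing.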
Active calls of the source: *; i = inactive; ? = inconclusive; nt = not tested or not shown; ! = a repeat was not active; [ ] = dose if it differs, or a comment. Unless noted, the call rests on the fitted dose curve; in most records, active means well fitted curve in the direction sought with a large enough effect; inconclusive means small, poorly fitted or top-dose-only effect, or another doubt; inactive means no such curve, though single readings can be large; an effect the other way counts as inactive or inconclusive. Unless noted, on the % scale 0 is the no-effect control and ±100 the full control effect; potency means the concentration at half of the fitted maximal effect.

SMILES | KAT2A inh | RECQ1 inh | BLM helicase inh | TDP1 inh | JMJD2E inh | APE1 inh
CCCCc1nc2c(c3c1C[C@H](C)OC3)CN(C(=O)NCCCC(=O)OCC)CC2 | nt | i[11.5 µM] | -1%[12.4 µM] | 0%[12.3 µM] | -5%[11.4 µM] | 1%[12.4 µM]
COc1ccc(CNC(=O)c2sc3nc4n(c(=O)c3c2C)CCCCC4)cc1 | -7% | nt | -8% | 9% | nt | nt
O=C(c1ccc2c(c1)OCCO2)N(Cc1cccnc1)c1nc2c(F)cccc2s1 | 0% | nt | -10% | 3% | nt | nt
COc1cccc(/C=N/NC(=O)c2cc3cc([N+](=O)[O-])ccc3s2)c1O | ? | -20% | 16µM* | 1% | ? | 2µM*
CC(Oc1ccc2cc(-c3ccccc3)c(=O)oc2c1)C(=O)NCC1CCC(C(=O)O)CC1 (stereo unspecified) | 32µM* | nt | 3% | nt | nt | -15%
COc1ccc(NC(=O)c2ccc(S(=O)(=O)NCc3cccnc3)cc2)cc1 | -8% | nt | -5% | nt | nt | -5%
Cc1ccc(/C=C(\CCC(=O)O)c2nc3ccccc3s2)cc1[N+](=O)[O-] | 3% | -4% | -4% | 6% | 9% | 2%
N[C@H](C(=O)O)C1C(C(=O)O)C1C(=O)O (stereo partly specified) | -12% | -7% | nt | 1% | nt | 10%
Oc1ccc(/C=N/NC(=S)Nc2cccnc2)cc1O | -6% | 8.9µM* | -5% | 1% | 16µM* | ?
C=C1C=C(C(F)F)n2ncc(C(=O)Nc3ccc(C(C)CC)cc3)c2N1 (stereo unspecified) | nt | nt | nt | nt | nt | 40%
COC(=O)CCCC1=CC2=CC(=O)C(C)(OC(=O)c3cccs3)C(=O)C2=CN1CCc1c[nH]c2ccccc12 (stereo unspecified) | 1% | i[11.5 µM] | -11%[12.4 µM] | -9%[21 µM] | 5.6µM*! | -10%[12.4 µM]
COc1ccc2c(c1)C(=O)N(CCc1ccc(S(=O)(=O)NC(=O)NC3CCCCC3)cc1)C(=O)C2(C)C | -1% | -14%[25.9 µM] | -6% | 5% | 7.9µM* | ?
COc1ccc(C(=O)Nc2ccc(S(=O)(=O)N3CCCC3)cc2)cc1 | -6% | i | -4% | -1% | -6% | -8%
COc1ccc(NC(=O)CSc2nc(-c3ccco3)nc3cc(=O)[nH]n23)cc1Cl | -22% | nt | -4% | 50µM* | nt | 30%
COc1cccc(/C=N/NC(=O)NC2CCCCC2)c1O | -6% | -6% | -4% | 5% | 22µM* | 1%
COc1cc(/C=C(\C#N)C(=O)Nc2ccc(C(=O)O)cc2)ccc1OC(=O)c1cccc(F)c1 | ? | nt | -4% | 50µM* | nt | ?
Clc1ncc(C#Cc2ccccc2)c2ncncc12 | nt | nt | nt | 0% | nt | nt
Cc1noc(Cn2c(=O)c3ccccc3n(CC(=O)Nc3ccc(C(C)C)cc3)c2=O)n1 | -10% | nt | -6% | 8% | nt | nt
N#Cc1ccc(N=c2ssnc2Cl)cc1 | 10µM* | -3% | 2% | 2% | ? | 10%
C[C@]12CC[C@@H]3c4ccc(O)cc4CC[C@H]3[C@@H]1CC[C@@H]2O | 1% | 32µM*! | -7% | 3% | -2% | 2%
O=C(Cn1cc(C(F)(F)F)ccc1=O)N/N=C/c1ccccc1O | -3% | -4% | -4% | 4% | 10µM* | -2%
CCOC(=O)N1CCN(Cc2ccc(O)c3ncccc23)CC1 | ? | i | -3% | 5% | 13µM* | 3%
CCOC(=O)N1CCc2c(sc(N)c2C#N)C1 | 2% | -1% | 0% | 4% | ? | ?
CCOC(=O)c1cccc(NC(=O)c2cc3ccccn3n2)c1 | -6% | nt | -3% | 5% | nt | nt
c1coc(-c2nc(-c3ccco3)c(-c3ccco3)nc2-c2ccco2)c1 | ? | 4µM* | 14µM* | 3.2µM* | ? | 1.4µM*
SMILES | KAT2A inh | RECQ1 inh | BLM helicase inh | TDP1 inh | JMJD2E inh | APE1 inh
COc1cccc(-c2nnc(SCC(=O)NCc3ccc4c(c3)OCO4)n2Cc2ccco2)c1 | 40µM* | -3% | -14% | 3% | 3% | 0%
COc1ccc2nc(-c3cccc(F)c3)sc2c1 | nt | nt | nt | nt | nt | -1%
O=c1c2c3c(sc2nc2n1CCCCC2)CCC3 | ? | i | -7% | 7% | 6% | 0%
O=C1NC(=Nc2ccccc2)S/C1=C\C=C\c1ccco1 | ? | 2% | 13µM* | 3% | -3% | 3%
N#Cc1c(-c2cccc(Cl)c2)no[n+]1[O-] | nt | nt | nt | nt | nt | -7%
O=[N+]([O-])c1cccc(N/N=C/c2cc([N+](=O)[O-])ccc2O)c1 | ? | -7% | -7% | 4% | 2% | 3%
CCN(CC)C(=O)CP(=O)(c1ccccc1)c1ccccc1 | -4% | -3% | 0% | 1% | 4% | 3%
CCCN1C(=O)c2ccccc2NC1c1ccc(OC)c(COc2cccc(OC)c2)c1 (stereo unspecified) | nt | nt | nt | 0% | nt | nt
CC(C)C(=O)NC(CC(=O)O)c1ccccc1 (stereo unspecified) | 0% | 13% | 1% | 1% | 8% | 1%
Nc1nc(N)nc(-c2cc([N+](=O)[O-])ccc2O)n1 | -9% | nt | nt | 56µM* | nt | 20%
CCn1cnc2c(Nc3cc(F)cc(F)c3)nc(C(=O)COc3c(F)c(F)cc(F)c3F)nc21 | nt | nt | nt | 0% | nt | nt
COc1cccc(C)c1NC(=O)C(OC(=O)CNC(=O)c1ccccc1)c1ccccc1 (stereo unspecified) | nt | nt | nt | 1% | nt | nt
Cc1ccc(NC(=O)c2ccc(Cl)c(N3C(=O)C=CC3=O)c2)cc1 | 18µM* | -10% | -7% | 10% | -3% | 1%
C[n+]1ccc(/C=C/c2ccc3ccccc3c2)cc1 | 28µM* | 20% | nt | 7% | nt | -3%
COc1ccc(C)cc1S(=O)(=O)Nc1ccc(-n2c(C)nc3ccccc3c2=O)cc1 | -1% | nt | nt | 0% | nt | 2%
CCN(CCCNC(=O)CN1N=C(c2ccc(OC)cc2)CCC1=O)c1cccc(C)c1 | 0% | nt | 3% | 7% | nt | nt
COc1ccc(C2Nc3ccccc3C(=O)N2Cc2ccccc2)cc1COc1ccc(C#N)cc1 (stereo unspecified) | nt | nt | nt | 0% | nt | nt
O=C(O)c1ccccc1Nc1ccc(CCc2ccc(Cl)c(Cl)c2)cc1 | 11µM* | ? | ? | 17% | nt | -2%
O=C1[C@H]2[C@H]3[C@H](O)[C@H](O)C/C(=N/OC[C@@H](O)COCc4ccco4)[C@@H]3CC[C@@H]2C(=O)N1Cc1ccccc1 | nt | -1%[11.5 µM] | 1%[12.4 µM] | 10%[21 µM] | nt | ?
Cc1ccccc1C(=O)NC(=S)NCC1CCCO1 (stereo unspecified) | 2.5µM* | i | 0% | 0% | 8% | -4%
COc1ccc(CN2C(=O)c3cccnc3C2Nc2cc(Cl)ccc2OC)cc1 (stereo unspecified) | -5% | -11% | -8% | nt | 14µM* | -8%
CSC1=NSC2=NC(=O)/C(=C\c3coc4ccccc4c3=O)C(=N)N12 | -22% | -3% | -12% | -3% | ? | -10%
COC(=O)/C=C/C(=O)Nc1ccc(O)c(Cl)c1 | -4% | -2% | 3% | -1% | -4% | 4%
CCCCn1c(C)cc2c(c1=O)C1O[C@](c3ccsc3)(Cc3cc(OC)c(OC)cc31)O2 | -3%[12.7 µM] | nt | -11%[12.4 µM] | nt | nt | 3.9µM*
Oc1c(CN2CCN(c3ccccn3)CC2)cc(Cl)c2cccnc12 | -10% | 9% | -7% | 11% | ? | 8%
